Test results from PubChem BioAssay AID504834 (National Center for Advancing Translational Sciences (NCATS), 2011).
Out of some 320,000 compounds screened, about 22,000 (6.9%) were called active. Inconclusive results (about 27%) are left out. The sample holds actives, similar compounds and a random draw of the others, so the mix is not that of the screen. The call rests on the fitted dose curve; in most records, active means well fitted inhibition curve with a large enough effect; inconclusive means small, poorly fitted or top-dose-only effect, or another doubt; inactive means no such curve, though single readings can be large or run the other way.

Assay: Primary qHTS for delayed death inhibitors of the malarial parasite plastid, 96 hour incubation
Settings: P. falciparum luciferase reporter growth; series mostly up to 28.7 µM; activity change, negative = inhibition: at the top concentration
Procedure, shortened: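 Erythrocytes infected with luciferase-expressing P. falciparum were dispensed at 2% hematocrit and 0.05% parasitemia (final), then incubated with compounds 96 hours at 37 C in 5% CO2. Luminescence after detection reagent addition reported growth.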
On the % scale 0 is the no-effect control and ±100 the full control effect; potency means the concentration at half of the fitted maximal effect.

Compound	activity change, negative = inhibition	Potency
O=C(CNC(=O)c1ccccc1)Oc1ccc([N+](=O)[O-])cc1	1.08% (inactive)	–
O=C(CN(C(=O)c1nsc(Cl)c1Cl)c1cccc(F)c1)NC1CCCC1	-1.32% (inactive)	–
O=C(Nc1ccncc1)c1ccc(Cl)c([N+](=O)[O-])c1	22.6% (inactive)	–
O=C(COc1ccccc1)Nc1cc2c3c(c1)CC(=O)N3CCC2	31% (inactive)	–
O=C(NCc1ccco1)C1CCCN(S(=O)(=O)c2cccc3nonc23)C1 (stereo unspecified)	22% (inactive)	–
O=C(O)CCCN1C(=O)C2C3c4ccccc4C(c4ccccc43)[C@@H]2C1=O (stereo partly specified)	9.24% (inactive)	–
Cc1onc(-c2ccc(Cl)cc2)c1-c1ccnn1S(=O)(=O)c1ccc(Cl)cc1	–	1.17 µM (active)
CCOCN(C(=O)Cn1c(C(C)O)nc2ccccc21)c1c(C)cccc1CC (stereo unspecified)	–	8.28 µM (active)
Cc1ccc(S(=O)(=O)N2CCN(C(=O)c3cccs3)CC2)cc1	22.6% (inactive)	–
COc1ccc(N2C(=O)c3ccccc3NC2c2ccc(OC)c(CN3CCOCC3)c2)cc1 (stereo unspecified)	–	inactive
Cc1ccc(C(=O)N/C(=C\c2ccco2)C(=O)NC2CCS(=O)(=O)C2)cc1 (stereo unspecified)	38.1% (inactive)	–
CSc1nc(C)nc2c1c(=O)n(C)c(=O)n2C	15.9% (inactive)	–
Cc1cccc(N2CCN(C(=O)c3cccc(S(=O)(=O)N4CCc5ccccc5C4)c3)CC2C)c1 (stereo unspecified)	–	11.7 µM (active)
Cc1ccc(NS(=O)(=O)c2ccc(C(=O)NCCCN3CCOCC3)cc2)cc1	3.25% (inactive)	–
Cc1ccc(NC(=O)CCC(=O)c2ccc(Br)cc2)cc1	37% (inactive)	–
CC(=O)NS(=O)(=O)c1ccc(NC(=O)/C=C/c2ccccc2Cl)cc1	2.7% (inactive)	–
COc1ccccc1C(=O)NC(=S)NC12CC3CC(CC(C3)C1)C2	53.4% (inactive)	–
N#CCSc1nc2ccc(N3CCOCC3)cc2c(=O)n1CCc1ccccc1	–	13.1 µM (active)
CCOC(=O)c1sc(N)c(C#N)c1COC(=O)C1=COCCO1	0% (inactive)	–
COc1c(C)c2c(c(O)c1C/C=C(\C)CCC(=O)O)C(=O)OC2	–	1.61 µM (active)
O=C(CCS(=O)(=O)c1ccc2c(c1)NC(=O)CS2)NCc1ccccc1Cl	11.6% (inactive)	–
Cc1cc(C(=O)OCC(=O)Nc2nccs2)c2ccccc2n1	20.5% (inactive)	–

Compound	activity change, negative = inhibition	Potency
CCOc1ccc(N/C(N)=N/c2nc(C)c(C)c(=O)[nH]2)cc1	-14.9% (inactive)	–
Cc1ccc(C2Nc3cccc4cccc(c34)N2)cc1	-15.1% (inactive)	–
O=C(NCCS(=O)(=O)c1ccc(Br)cc1)c1ccccc1Cl	25.8% (inactive)	–
CC1C(=O)Nc2ccc(S(=O)(=O)N3CCN(c4ccccc4F)CC3)cc2NC1=O (stereo unspecified)	0.196% (inactive)	–
C#CCOCCOCCOCCNc1nc(N2CCN(C(=O)CCCCCCCCCCNC(=O)Cn3cc(CCCCCN)nn3)CC2)nc(N2CCN(C(=O)CCCCCCCCCCNC(=O)[C@H](CO)n3cc(CCCSC)nn3)CC2)n1	–	1.47 µM (active)
CC(OC(=O)Cc1ccc(F)cc1)C(=O)N1CCc2ccccc21 (stereo unspecified)	33.6% (inactive)	–
CC(C)c1nc2sc3c(c2c(=O)n1N)CC(C)(C)OC3	–	4.65 µM (active)
O=S(=O)(c1ccc(Br)cc1)N1CCC(c2nc3ccccc3[nH]2)CC1	36.7% (inactive)	–
Cc1cc(C)c(C(=O)CSc2nc(C)cc(=O)[nH]2)c(C)c1	19.3% (inactive)	–
CCOC(=O)c1c(-c2ccccc2)csc1NC(=S)NC(=O)c1ccccc1	38.7% (inactive)	–
Cc1nc(NC(=O)c2cccc(Cl)c2)sc1-c1csc(Nc2cccc(Cl)c2)n1	–	9.28 µM (active)
Cc1nc2c(c(=O)n1Cc1ccco1)c1nc3ccccc3nc1n2Cc1ccccc1	27.6% [at 5.75 µM] (inactive)	–
C/C(Cc1ccccc1)=N\NC(=O)CNC(=O)c1ccccc1Cl	41.4% (inactive)	–
Cc1cccc(OCC(=O)NCCCNC(=O)c2ccccn2)c1	30.2% (inactive)	–
COc1ccc(CNC(=O)CN(Cc2ccccc2Cl)C(=O)c2csnn2)cc1	31.1% (inactive)	–
CCc1nc(NCCO)c(C#N)c2c1CCCC2	8.09% (inactive)	–
Cc1cc(OCCCCOc2ccc(C#N)cc2)ccc1[N+](=O)[O-]	12.6% (inactive)	–
Cc1cc(-n2nc(C)cc2C)n2ncc(-c3ccccc3)c2n1	0% (inactive)	–
CSc1ccc(CNCCN2CCOCC2)cc1	-19% (inactive)	–
Cc1nn(-c2ccccc2)c2c1C(c1ccc(F)cc1)C(C#N)=C(N)O2 (stereo unspecified)	52.7% (inactive)	–
COc1ccc(CCNC(=O)COc2ccc3c(c2)OCO3)cc1	-6.72% (inactive)	–
COCC1CCN(C(=O)CCc2nnc(C3(c4ccc(Cl)cc4)CCC3)o2)C1 (stereo unspecified)	-0.798% (inactive)	–

Compound	activity change, negative = inhibition	Potency
CCOc1ccc(NC(=O)c2ccc(NC(=O)CN3C(=O)C(=O)N(CC(C)C)C3=O)cc2)cc1	70.2% (inactive)	–
CCCOC(=O)c1[nH]c2c(c1C)C(=O)CC(c1cccs1)C2 (stereo unspecified)	–	9.28 µM (active)
Cc1csc(NC(=O)CSc2nc(=O)cc(N)n2-c2ccc(F)cc2)n1	21.5% (inactive)	–
CCOC(=O)c1sc(NC(=O)COc2ncnc3ccccc23)c(C(=O)OCC)c1C	-21.2% (inactive)	–
Cc1n[nH]c(=O)c2c(NC(=O)CSc3ccccc3F)oc(C)c12	49.4% (inactive)	–
Cc1cc([N+](=O)[O-])ccc1NCc1cccc([N+](=O)[O-])c1	–	10.4 µM (active)
Cc1cccc(N2CCN(S(=O)(=O)c3ccc(-c4cc(C)no4)s3)CC2C)c1 (stereo unspecified)	7.47% (inactive)	–
Cc1nn(-c2ccccc2)c(Cl)c1/C=N/NC(=O)c1nn(C)cc1[N+](=O)[O-]	-22% (inactive)	–
CCCCc1nc(NCc2ccccc2)c(C#N)c2c1CCCC2	–	5.22 µM (active)
CN(c1ccccc1)S(=O)(=O)c1ccc(Cl)c(C(=O)NCCc2c[nH]c3ccccc23)c1	–	9.28 µM (active)
CNC(=O)N1c2ccccc2C=Cc2ccccc21	-13.3% (inactive)	–
CC(=O)c1ccc(NC(=O)C2CCCN2S(=O)(=O)c2cccs2)cc1 (stereo unspecified)	13.5% (inactive)	–
O=C(Nc1ccccc1N1CCN(C(=O)c2ccccc2)CC1)c1ccco1	-8.23% (inactive)	–
CC1CCCCN1C(=O)Cn1c(=O)oc2cc(S(=O)(=O)N3CCCCC3)ccc21 (stereo unspecified)	-24% (inactive)	–
O=C(CNC(=O)OCc1ccccc1)NC1CCCCNC1=O (stereo unspecified)	54.3% (inactive)	–
CCOc1ncccc1C(=O)OCC(=O)c1c[nH]c2ccccc12	-114% (inactive)	–
Cc1nc2nc(SCC(=O)NCc3ccco3)nn2c(C)c1Cc1ccccc1	–	10.4 µM (active)
CC(C)CC(=O)Nc1cc(C(F)(F)F)ccc1N1CCOCC1	-85.5% (inactive)	–
COc1ccccc1CN(C)C(=O)C1(c2ccc(Cl)cc2)CC1	–	9.28 µM (active)
CN(CC(=O)NCc1ccncc1)S(=O)(=O)c1ccc(Br)cc1	-17.6% (inactive)	–
Cc1cc(NC(=O)C(C)SCC(=O)Nc2ccccc2N2CCCCC2)no1 (stereo unspecified)	–	9.28 µM (active)
CCOC(=O)c1cccc(NC(=O)C2CCN(c3ncnc4c3nc3n4CCCCC3)CC2)c1	–	10.4 µM (active)

Compound	activity change, negative = inhibition	Potency
CN(C)CCCN(C(=O)COc1ccccc1)c1nc2c(Cl)cccc2s1	50.2% (inactive)	–
Cc1noc(C)c1C(=O)NCC1COc2ccccc2O1 (stereo unspecified)	12.1% (inactive)	–
CC(C)Nc1nnc(SC(C)C(=O)N(C)C2CCCCC2)s1 (stereo unspecified)	-6.33% (inactive)	–
CCOc1cc(/C=N/Nc2cc(C)nc3ccc(C)cc23)ccc1O	-21.3% (inactive)	–
CC(C)n1c(COc2ccccc2)nc2ccccc21	30.5% (inactive)	–
CCOC(=O)C1CCCN(S(=O)(=O)c2ccc(-n3cnnn3)c(C)c2)C1 (stereo unspecified)	4.73% (inactive)	–
Cc1cc(N2CCN(c3ccccc3)CC2)nc(N2CCOCC2)n1	-12% (inactive)	–
O=C(Nc1cc(S(=O)(=O)N2CCOCC2)ccc1OCC(F)(F)F)c1ccc(N2CCCC2=O)cc1	-11% (inactive)	–
Cc1ccc(S(=O)(=O)NC(=O)COc2ccccc2C)cc1	23.8% (inactive)	–
CCCc1cc(=O)n2[nH]c(C)c(-c3ccc(Cl)cc3)c2n1	-3.91% (inactive)	–
CCOC(=O)C1=NN(c2ccc(Cl)cc2)/C(=C/C2=NCCc3cc(OC)c(OC)cc32)S1	–	4.15 µM (active)
COCCN(C(=S)Nc1ccccc1OC)C1CCN(C(C)C)CC1	-15.9% (inactive)	–
O=C(C1CC(=O)N(c2ccc(F)cc2)C1)N1CCN(c2ccccc2)CC1 (stereo unspecified)	49.1% (inactive)	–
CC(=O)N1CCN(CC(C)(C)NS(=O)(=O)c2ccc(C)cc2)CC1	-27.1% (inactive)	–
Cc1csc(NC(=S)Nc2cccc(Cl)c2)n1	-84.6% (inactive)	–
CCCCn1c(N)c(N(CC(C)C)C(=O)c2cccc(S(=O)(=O)N3CCN(C(C)=O)CC3)c2)c(=O)[nH]c1=O	-22.4% (inactive)	–
Cc1ccc(NC(=O)[C@H](Cc2ccccc2)NC(=O)C2CCNCC2)cc1	-1.68% (inactive)	–
Cc1ccc(F)cc1NC(=O)c1cccc(N(C)C)c1	–	11.7 µM (active)
COc1cc(CNCc2ccc3c(c2)OCO3)c([N+](=O)[O-])cc1OC	3.58% (inactive)	–
Cc1nnc(SC(C)C(=O)Nc2ccc(S(=O)(=O)NC3CCCCC3)cc2)s1 (stereo unspecified)	-8.76% (inactive)	–
C=CCn1c(SCC(=O)NC23CC4CC(CC(C4)C2)C3)nc(O)cc1=O	-29.2% (inactive)	–
CC(C)c1ccc(C(=O)OC2CCOC2=O)cc1 (stereo unspecified)	0% (inactive)	–

Compound	activity change, negative = inhibition	Potency
COc1ccc(CCNS(=O)(=O)c2cn(C)nc2C)cc1	-3.77% (inactive)	–
COCCOC(=O)C1=C(C)NC(=O)NC1c1ccc(Cl)cc1 (stereo unspecified)	10.3% (inactive)	–
O=[N+]([O-])c1ccc(N=Cc2c(O)ccc3ccccc23)cc1	17.6% (inactive)	–
COc1cc(C(=O)NCC(=O)N2CC=C(c3ccccc3)CC2)cc(OC)c1OC	-7.67% (inactive)	–
CCOc1ccccc1NC(=O)CCc1nnc2ccc(NCc3ccco3)nn12	–	8.28 µM (active)
C#CCOCCOCCOCCNc1nc(N2CCN(C(=O)CCCCCCCCCCNC(=O)[C@H]([C@@H](C)CC)n3cc(CCCCN=C(N)N)nn3)CC2)nc(N2CCN(C(=O)CCCCCCCCCCNC(=O)[C@H](CO)n3cc(CCCSC)nn3)CC2)n1	–	0.37 µM (active)
COc1ccccc1C(=O)NC(CCSC)C(=O)NNC(=O)c1ccccc1C (stereo unspecified)	8.05% (inactive)	–
Cc1ccc(-n2ncc3c2CCCC3NC(=O)c2cnccn2)cc1C (stereo unspecified)	27.8% (inactive)	–
Cc1ccc(NC2CCCN(C(=O)CCc3cn[nH]c3)C2)cc1C (stereo unspecified)	32% (inactive)	–
COc1ccc(/C=C/C(=O)Nc2ccc3c(c2)OCCO3)cc1OC	-3.91% (inactive)	–
Cc1cc(F)ccc1N1CCC(N2CCN(C)C(CCO)C2)CC1 (stereo unspecified)	0% (inactive)	–
CC(=O)Nc1ccc(NC(=O)CCN2C(=O)C3CC=CCC3C2=O)cc1 (stereo unspecified)	7.9% (inactive)	–
CC(=O)O[C@]1(C(C)=O)CC[C@H]2[C@@H]3C=C(C)C4=CC(=O)CC[C@]4(C)[C@H]3CC[C@@]21C	–	11.7 µM (active)
CCCNC(=O)OC[C@H]1O[C@H](CCO/N=C/[C@@H](NS(=O)(=O)c2ccc(C)cc2)[C@H](C)/C=C/CC(=O)OC)C=C[C@@H]1Oc1ccc(OC)cc1	–	7.38 µM (active)
O=S(=O)(Nc1n[nH]c(C(F)(F)F)n1)c1ccccc1	28.7% (inactive)	–
COc1ccc([N+](=O)[O-])cc1NCC(=O)c1ccc(C)cc1	-5.19% (inactive)	–
OC(CNCc1ccc2c(c1)OCO2)COc1ccccc1 (stereo unspecified)	-21.4% (inactive)	–
Cc1ccc(C(CNC(=O)Nc2ccccc2)N2CCN(C)CC2)cc1 (stereo unspecified)	14.9% (inactive)	–
